Structures are written as SMILES. ± gives the uncertainty stated by the source. Whole data set: some 9,900 compounds, median “viability index relative to DMSO control” near 1, cut for the lowest 2% near 0.85. This excerpt belongs to a sample that is enriched for the lowest values.

This is an account of results in the supplement of paper PMC4723716.

This experiment relates to Plasmodium falciparum NF54 stage V gametocytes. The experiment can be described thus: viability index relative to DMSO control (fraction); higher = less gametocyte killing. The following applies: 2.5 µM, incubation time: 72 h. The essentials:
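Stage V gametocytes of P. falciparum NF54 were held in serum-free screening medium at 0.75% gametocytemia and 1.25% hematocrit, 10 µl per well of a 1,536-well plate, and exposed to compound at 2.5 µM for 72 hr at 37°C under low oxygen. A 3 µl mix of 2.5 µM MitoTracker Red CMXRos with 0.13% saponin was then added for one to two hours, after which one field per well was imaged and red particles of 20–70 µm2 were counted. The viability index equals this count divided by the plate mean from wells given solvent alone.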

Setting [1] is: library set: Broad Institute DOS.
Setting [2] is: library set: Broad Institute Blood Stage.

Compound `CCCC(=O)N1C[C@@]2(C1)CN([C@@H](CO)c1[nH]c3cc(OC)ccc3c21)S(=O)(=O)c1ccc(C)cc1` returned a viability index under setting [1] of 0.9841 ± 0.0028. On to `CC(C)(C)S(=O)N1Cc2cc(C(=O)NCc3ccc4c(c3)OCO4)nc(-c3cccc(-c4cc5ccccc5o4)c3)c2[C@H]1CCO` (some centres undefined), for which, under setting [1], the viability index was determined as 0.656 ± 0.04. Under setting [1], `CCCNC(=O)N1CC(=O)N2[C@H](CO)[C@H](c3ccc(C#Cc4cccc(OC)c4)cc3)[C@@H]2C1` returned a viability index of 1.02 ± 0.062.

`COc1ccc([C@@H]2C/C=C\C[C@H](c3ccc(F)cc3)NC(=O)CCC(=O)N2)c(OC)c1` came in with a viability index under setting [1] of 1.015 ± 0.01. The compound `Cc1ccc(S(=O)(=O)Nc2ccc3c(c2)C(=O)N([C@H](C)CO)C[C@H](C)[C@H](CN(C)S(=O)(=O)c2cccs2)OCCCC[C@H](C)O3)cc1` yielded a viability index under setting [1] of 1.07 ± 0.14. `COc1ccc(-c2ccccc2[C@@H]2[C@@H](CO)N(C(=O)NC(C)C)[C@H]2C#N)cc1` came in with a viability index under setting [1] of 1.1 ± 0.063. With `C[C@@H]1CN([C@H](C)CO)C(=O)c2cc(C#Cc3ccccc3)cnc2O[C@@H]1CN(C)C(=O)c1ccccc1`, the viability index under setting [1] was 0.966 ± 0.057. Under setting [1], `C[C@H](CO)N1C[C@H](C)[C@@H](CN(C)Cc2ccccc2)Oc2c(NC(=O)Cc3cn(C)c4ccccc34)cccc2C1=O` came in with a viability index of 0.744 ± 0.038.

As to `COc1ccccc1S(=O)(=O)N(C)C[C@@H]1Oc2cc(/C=C/c3ccccc3)ccc2S(=O)(=O)N([C@H](C)CO)C[C@H]1C`, the viability index under setting [2] came out at 0.808 ± 0.032. Take `C[C@H]1CN([C@@H](C)CO)C(=O)c2cc(/C=C/c3ccccc3)cnc2O[C@@H]1CN(C)S(=O)(=O)c1ccccc1F`: the viability index under setting [1] came out at 1.03 ± 0.082. With `CCc1csc(N2[C@H](CO)[C@H](c3ccccc3)[C@@H]2CN(C)C(=O)C2CCC2)n1`, under setting [1], the viability index came to 1.03 ± 0.059. For `N#Cc1cccc(-c2ccc3c(c2)[C@@H]2[C@@H](CCN2S(=O)(=O)c2ccc(F)cc2)[C@H](CO)N3)c1`, the viability index under setting [1] turned out to be 0.844 ± 0.062. Turning to `Cc1ccc(S(=O)(=O)N(C)C[C@H]2Oc3cc(C#CC4CCCC4)ccc3S(=O)(=O)N([C@H](C)CO)C[C@H]2C)cc1`, the viability index under setting [1] came to 0.8771 ± 0.0037. Consider `C[C@H](CO)N1C[C@H](C)[C@@H](CN(C)CC2CC2)OCCCC[C@H](C)Oc2ccc(NC(=O)c3ccccc3)cc2C1=O`, for which the viability index under setting [1] came out at 1.07 ± 0.02. `COc1ccc2c3c([C@@H](CO)N(Cc4ccncc4)C[C@]33CN(C3)C(=O)Nc3cccc(F)c3)n(C)c2c1` registered a viability index under setting [1] of 1 ± 0.16. As to `CCCNC(=O)N1C[C@]2(CCN(CC2)C(=O)Nc2cccc(F)c2)c2c([C@H]1CO)n(C)c1cc(OC)ccc21`, the viability index under setting [1] was found to be 0.991 ± 0.079. Still for that read-out and setting: the figure for `COc1cccc(S(=O)(=O)N(C)C[C@H]2OCc3ccccc3-c3c(n(C)c4ccccc34)C(=O)N([C@@H](C)CO)C[C@@H]2C)c1` is 0.956 ± 0.013.

Under setting [2], `COc1cccc(C#Cc2ccc([C@H]3[C@@H](CO)N4C(=O)CN(C(=O)c5ccccc5)C[C@H]34)cc2)c1` displayed a viability index of 0.754 ± 0.074. Turning to `COCC(=O)N1C[C@@]2(C1)CN(Cc1ccc3OCOc3c1)[C@H](CO)c1c2c2ccc(OC)cc2n1C`, the viability index under setting [1] amounted to 0.938 ± 0.068. In the case of `COc1ccc(C#Cc2ccc3c(c2)O[C@@H](CN(C)C(=O)Nc2cccc(OC)c2)[C@@H](C)CN([C@@H](C)CO)S3(=O)=O)cc1`, the viability index under setting [2] was found to be 0.612 ± 0.071. `COc1ccccc1CN1CC[C@@H]2[C@H](CO)Nc3ccc(-c4cccc(C(=O)N(C)C)c4)cc3[C@@H]21` gave a viability index under setting [1] of 0.841 ± 0.072. Take `N#Cc1cccc(-c2ccc3c(c2)[C@H]2[C@H](CCN2S(=O)(=O)c2ccc(F)cc2)[C@@H](CO)N3)c1`: under setting [1], the viability index is 0.949 ± 0.023.

`COc1ccc(NC(=O)Nc2cccc3c2O[C@@H](CN(C)Cc2ccc(C(=O)O)cc2)[C@H](C)CN([C@@H](C)CO)C3=O)cc1`: the viability index under setting [1] turned out to be 0.978 ± 0.065.

The compound `Cc1ccc(-c2ccccc2[C@H]2[C@@H](C#N)N(c3ncc(-c4ccccc4)s3)[C@H]2CO)cc1` had a viability index under setting [1] of 0.985 ± 0.14. On the same count and under the same terms, the figure for `COc1cccc(S(=O)(=O)N[C@@H]2CC[C@H](CC(=O)NC3Cc4ccccc4C3)O[C@H]2CO)c1` is 0.907 ± 0.18. `Cc1ccccc1-c1ccc([C@@H]2[C@@H]3CN(S(=O)(=O)Cc4ccccc4)C[C@H]2N3)cc1`: the viability index under setting [1] was 0.854 ± 0.034.

`CC(=O)N1CC2(C1)[C@@H](c1ccc(-c3ccc(F)cc3)cc1)[C@@H](CO)N2CC1CC1` returned a viability index under setting [1] of 1.08 ± 0.023. Take `O=S(=O)(c1ccc(-c2ccccc2)cc1)N1C[C@@H]2N[C@H](C1)[C@@H]2c1ccc(-c2ccncc2)cc1`: the viability index under setting [1] was determined as 1.072 ± 0.0057. Still for that read-out and setting: the figure for `COc1ccccc1C#Cc1ccc([C@@H]2[C@@H](C#N)N(C(=O)C3CCC3)[C@H]2CO)cc1` is 1.03 ± 0.022; for `C[C@H](CO)N1C[C@H](C)[C@H](CN(C)C(=O)NC2CCCCC2)Oc2ncc(-c3cccc(F)c3)cc2C1=O` it is 1.01 ± 0.084. Under setting [1], `COc1ccccc1-c1ccc2n(c1=O)C[C@@H]1[C@@H](CO)[C@H](C(=O)N3CCOCC3)[C@H]2N1CC1CC1` had a viability index of 1.04 ± 0.016. Under setting [2], `C/C=C/c1ccc([C@H]2[C@@H](CO)N(CC3CCCCC3)[C@@H]2CNC(C)C)cc1` yielded a viability index of 0.565 ± 0.068. In the case of `C[C@@H]1CN([C@H](C)CO)C(=O)Cc2cc(NC(=O)Nc3ccc(F)cc3)ccc2O[C@H]1CN(C)S(C)(=O)=O`, the viability index under setting [1] amounted to 0.939 ± 0.16. `N#C[C@H]1[C@@H](c2ccc(-c3cccnc3)cc2)[C@@H](CO)N1C(=O)C1CCOCC1` returned a viability index under setting [1] of 1.07 ± 0.031. Compound `COc1ccc2c3c([C@@H](CO)N(C[C@]33CN(C3)C(=O)c3ccccc3F)C(=O)Nc3ccccc3F)n(C)c2c1` came in with a viability index under setting [1] of 0.97 ± 0.053.
